# Screens: PubChem BioAssay, National Center for Advancing Translational Sciences (NCATS)
# Most compounds without a hit are left out; they make up all but 3.3% or so of the library.
# Sm TGR block: qHTS Assay for the Inhibitors of Schistosoma Mansoni Peroxiredoxins. Schistosoma mansoni thioredoxin glutathione reductase (TGR), Q962Y6. purified TGR, DTNB reduction, TNB absorbance 405 nm. Potency, µM (highest dose often 114 µM), for the others: at the top dose activity change, negative = inhibition, most hits filed as inhibitors. 360,000 compounds, 3% hits. AID 485364, 2010; note: % is set by controls: 0 for no effect and ±100 for the full control effect; nearly all actives have a fitted effect of over 60% in size
#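 Kinetic colorimetric format: TGR-catalysed, NADPH-driven DTNB reduction monitored via TNB absorbance. Enzyme dispensed at 20 nM; compound exposure 15 min at room temperature before reaction start.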
# AmpC inh no detg: qHTS Inhibitors of AmpC Beta-Lactamase (assay without detergent); P00811; AmpC nitrocefin hydrolysis, absorbance 480 nm, 0.0001% Triton; Potency, µM (titrated, usually from 57.1 µM), for inactives: top-dose activity change, negative = inhibition, actives largely listed as inhibitors; 330,000 compounds, 0.52% hits;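 note: plate controls were no compound for no effect and no enzyme for full effect; nearly all actives have a fitted effect of over 20% in size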
# Target sequence (P00811 whole entry, looked up): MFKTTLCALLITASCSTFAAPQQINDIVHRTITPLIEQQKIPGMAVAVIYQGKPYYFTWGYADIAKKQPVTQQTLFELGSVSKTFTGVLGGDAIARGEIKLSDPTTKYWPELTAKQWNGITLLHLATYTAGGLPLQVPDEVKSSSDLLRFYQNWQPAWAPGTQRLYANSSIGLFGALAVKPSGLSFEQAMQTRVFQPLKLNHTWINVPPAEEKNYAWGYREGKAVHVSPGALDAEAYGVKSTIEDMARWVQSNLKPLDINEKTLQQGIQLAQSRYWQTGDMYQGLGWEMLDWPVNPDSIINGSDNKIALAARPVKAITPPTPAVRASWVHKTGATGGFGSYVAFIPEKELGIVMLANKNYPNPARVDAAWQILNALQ
#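 20 mM phosphate pH 7.0 + 0.01% (detergent screen) or 0.0001% Triton X-100; 5.3 nM AmpC reagent; cpd preinc 15 min RT; nitrocefin (800 uM stock) to start; A480 q20 s × 4 min; Activity was normalised to no-enzyme and no-compound control wells.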
# RE007 growth inh: qHTS Assay for Inhibitors of the HIV-1 protein Vpr. S. pombe RE007 Vpr strain, BacTiter-Glo ATP luminescence, 24 h. Potency, µM (titrated, usually from 92.2 µM), inactives show top-dose activity change, negative = less growth, usual class: inhibitors. 360,000 compounds, 0.21% hits. AID 651644, 2012; active = well fitted falling curve with a large enough effect; inconclusive = small, poorly fitted or top-dose-only effect; inactive = no such curve, though single readings can be large or run the other way; note: % is set by controls: 0 for no effect and ±100 for the full control effect; nearly all actives have a fitted effect of over 50% in size
#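 Fission yeast RE007 carrying one integrated HIV-1 vpr copy, seeded at OD 0.01 in PMG+AL medium with 23 nL pinned compound. Grown 24 h at 30 degrees; viability read by BacTiter-Glo luminescence after 5 min.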
# TbPYK inhibitor: qHTS of Trypanosoma Brucei Inhibitors; pyruvate kinase (Trypanosoma brucei), Q57TT1; TbPYK enzyme, Kinase-Glo Plus ATP luminescence, 45 min; Potency, µM (series often up to 76.8 µM), without a hit: at the highest dose activity, negative = inhibition, actives largely listed as inhibitors; 410,000 compounds, 0.12% hits; note: % is set by controls: 0 for no effect and ±100 for the full control effect; nearly all actives have a fitted effect of over 50% in size
#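 ADP (130 uM final) triggers the TbPYK reaction after compound addition; incubation is 45 min at room temperature. Kinase-Glo Plus is then added and luminescence imaged. Normalized data are fitted to concentration-effect curves.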
# SARS PLpro yeast: qHTS of Yeast-based Assay for SARS-CoV PLP; S. cerevisiae expressing SARS-CoV PLpro, growth rescue; Potency, µM (doses to about 32.9 µM), for the others: at the top dose activity, positive = growth rescue, usual class: activators; 330,000 compounds, 0.19% hits; calls by dose curve; note: 0% is about no effect; nearly all actives have a fitted effect of over 55% in size
# AmpC detergent: qHTS Inhibitors of AmpC Beta-Lactamase (assay with detergent); AmpC hydrolysis of nitrocefin, absorbance 480 nm, 0.01% Triton; Potency, µM (top dose mostly 114 µM), without a hit: at the highest dose activity change, negative = inhibition, hits mostly inhibitors; 370,000 compounds, 0.041% hits; P00811;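 note: 0% = no-compound wells and -100% = no-enzyme wells; nearly all actives have a fitted effect of over 25% in size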
#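 20 mM phosphate pH 7.0 + 0.01% (detergent screen) or 0.0001% Triton X-100; 5.3 nM AmpC reagent; cpd preinc 15 min RT; nitrocefin (800 uM stock) to start; A480 q20 s × 4 min; Activity was normalised to no-enzyme and no-compound control wells.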
# * = called active by the depositor; ? = inconclusive; · = no result shown; [ ] = remark or other dose. Unless noted, calls come from the whole dose curve; as a rule, active = well fitted curve in the direction sought with a large enough effect; inconclusive = small, poorly fitted or top-dose-only effect, or another doubt; inactive = no such curve, though single readings can be large; an effect the other way counts as inactive or inconclusive. Potency is the fitted concentration of half-maximal effect.
SMILES,Sm TGR block,AmpC inh no detg,RE007 growth inh,TbPYK inhibitor,SARS PLpro yeast,AmpC detergent
CCS(=O)(=O)c1nc(S(=O)(=O)c2ccc(C)cc2)c(NCc2ccccc2Cl)s1,4%,·,·,4%,·,24%
CCc1nc(OCc2ccco2)c2sc3nc4c(cc3c2n1)COC(C)(C)C4,10µM*,-9%,-5%,-26%,0%,-14%
C=CCn1c(NCc2cc(Cl)ccc2O)nc2ccccc21,-6%,14µM*,-5%,-2%,-1%,-17%
CC(C)NC(=O)c1c(O)c2cccc3c2n(c1=O)CCC3,1%,-20%,-6%,6%,0%,-10%
Cc1ccc(C(=O)Nc2cc(=O)n(C)c(=O)n2C)o1,-15%,-17%,-2%,-4%,-33%,-1%
O=C1NC(=O)/C(=C/c2ccc(-c3cccc([N+](=O)[O-])c3)o2)S1,0%,-39%,-13%,-15%,-9%,-4%
C=CCNc1nnc(-c2ccncc2)s1,0%,-10%,-11%,-5%,-4%,?
COc1ccc(Cl)cc1NC(=O)c1cc(S(=O)(=O)N2CCc3ccccc32)cn1C,2%,·,·,-6%,·,18%
Cc1cccc(NC(=O)c2cc(-c3ccco3)nc3ccccc23)n1,20µM*,-34%,-10%,-11%,1%,?
Cc1ccc2[nH]c(=O)c(CN(Cc3nnnn3C3CCCC3)C3CCCCC3)cc2c1,0%,-20%,10%,2%,1%,-16%
CCN1C(=O)N/C(=C/c2ccc(C)o2)C1=O,35µM*,-10%,8%,-37%,-1%,-1%
O=Cc1ccccc1-n1cccn1,-11%,-7%,6%,2%,2%,1%
CCN(c1ccccc1)S(=O)(=O)c1ccc(Cl)c(NC(=O)COC(=O)c2ccc(O)cc2)c1,-4%,-26%,24%,-7%,7%,-3%
Cc1nc([N+](=O)[O-])c(Br)n1CC(=O)c1ccccc1,4µM*,-10%,1%,-2%,-10%,4%
O=C(CC1CCCCC1)c1c(O)c2ccccc2oc1=O,50µM*,-19%,-8%,0%,-21%,3%
N#CC1=C(N)Oc2c(ccc3ccccc23)C1c1cccs1 (stereo not given),35µM*,-59%,-8%,-6%,-6%,0%
CCNc1ccccc1CP(=O)(c1ccccc1)c1ccccc1O (stereo not given),0.5µM*,10%,-19%,-24%,0%,-9%
CCOC(=O)N/N=C\C=C\c1ccco1,22µM*,-23%,9%,-4%,-5%,?
O=c1c(Cl)c(Cl)cnn1Cc1ccc(F)cc1,20µM*,4%,2%,3%,-4%,-1%
S=c1[nH]nc(C2CCCCC2)n1/N=C/c1cccc(Br)c1,0%,-32%,5%,-12%,1%,?
Cc1cc(-c2n[nH]c(=S)n2/N=C/c2ccc(Cl)c([N+](=O)[O-])c2)n[nH]1,-33%,-7%,-10%,?,18%,-5%
CC(CNC(=O)c1cc2ccccn2n1)c1ccccc1 (stereo not given),1%,·,·,2%,·,5%
